SMILES strings stand for the structures. Records with an inconclusive call do not appear. The source made the active and inactive calls. Calls follow the shape of the dose curve; as a rule, active = well fitted curve in the direction sought with a large enough effect; inconclusive = small, poorly fitted or top-dose-only effect, or another doubt; inactive = no such curve, though single readings can be large or run the other way.
Potency is read from the fitted curve at half-maximal effect.

This assay concerns NanoLuc luciferase (engineered Oplophorus gracilirostris luciferase). The assay is described as follows: Confirmatory Nanoluciferase (NLuc) qHTS assay for identification of artifact compounds. As to activity change, negative = inhibition: % of control where 0% means no effect. The settings on record: secreted NLuc in S16 cell medium, luminescence, 5 min; series mostly up to 39 µM; activity change, negative = inhibition: at the top concentration. The gist of the method: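 Compounds were preincubated 15 min at room temperature with diluted secreted NanoLuc from S16 cell medium, then read by luminescence 5 min after Nano-Glo substrate. Percent inhibition versus DMSO and no-enzyme controls fitted by 4-parameter Hill curve.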
`COc1ccc(CCNC(=O)Cn2cc(C(=O)c3ccc(F)cc3)c(=O)c3ccc(C)nc32)cc1OC`: the “activity change, negative = inhibition” value was -3.94% (inactive).
In the case of `CCOc1ccccc1C(=O)Nc1cccc2ccc(C)nc12`, the “activity change, negative = inhibition” value is -12.5% (inactive).
Consider `COc1ccccc1N1CCN(S(=O)(=O)c2c(C)nc3sc(C)c(C)n3c2=O)CC1`, for which the “activity change, negative = inhibition” value was -6.1% (inactive).
For `COC(=O)C1=C[C@@H](C(=O)OC)C2C3=C(C(=O)[C@]2(C)NC(=O)c2ccccc2)[C@H](C)n2c(=O)n(C)c(=O)n2[C@@H]3C1` (stereo partly drawn), the “activity change, negative = inhibition” value is -5.36% (inactive).
As for `CC(=O)Nc1cc(-c2ccccc2)nn1Cc1cccc(Cl)c1`, the “activity change, negative = inhibition” value is -0.214% (inactive).
`O=C(Nc1sc2c(c1-c1nc3ccccc3s1)CCNC2)C(F)F`: the “activity change, negative = inhibition” value is -7.36% (inactive).
Regarding `CCN(CCCNC(=O)CSc1cc(=O)n(C)c2ccccc12)c1ccccc1`, the “activity change, negative = inhibition” value was -11.1% (inactive).
Consider `COc1ccc(-c2cc(C(=O)Nc3cc(C(F)(F)F)ccc3Cl)no2)cc1`, for which the “activity change, negative = inhibition” value is -1.6% (inactive).
Regarding `C=C[C@@]1(C)CC(=O)[C@]2(O)[C@@]3(C)[C@@H](O)CCC(C)(C)[C@@H]3[C@H](OC(=O)CCN(C)C)[C@H](OC(C)=O)[C@@]2(C)O1`, the “activity change, negative = inhibition” value is -11.8% [at 78.4 µM] (inactive).
The same measure, in the same setting: for `CCCn1c(C)nc2c(N3CCCN(Cc4ccccc4)CC3)nc(C)nc21` the value was -1.03% (inactive).
For the compound `Brc1ccc2nc(SCCOc3ccccc3)[nH]c2c1`, the “activity change, negative = inhibition” value was -4.85% (inactive).
Consider `CC(Sc1oc(-c2cccs2)nc1S(=O)(=O)c1ccccc1)c1ccccc1` (stereo not drawn), for which the “activity change, negative = inhibition” value was -16.5% (inactive).
Turning to `COc1ccc(Cn2c(CCC(=O)Nc3cc(C)cc(C)c3)nc3cccnc32)cc1`, the “activity change, negative = inhibition” value is -16.6% (inactive).
As to `CCN(CC)CCNC(=O)c1nn(C)c2c1CS(=O)(=O)c1ccccc1-2`, the “activity change, negative = inhibition” value was 8.41% (inactive).
As for `Cc1ccc(CNCc2cn[nH]c2-c2ccc(C)cc2)cc1`, the “activity change, negative = inhibition” value was -0.831% (inactive).
With `O=C(OCc1ccccc1)c1ccccc1O`, the “activity change, negative = inhibition” value was 0.921% (inactive).
On the same count and under the same terms, then `CCCN(C(=O)Cc1c(C(=O)O)[nH]c2ccc(Cl)cc12)c1ccc(OCC)cc1`, with -2.15% (inactive); and `O=C1c2ccccc2C(=O)N1Cc1ccccn1`, with -0.535% (inactive); and `COc1ccc(-c2nc3cccc(C)n3c2Nc2ccc(C)cc2)cc1`, with -4.83% (inactive).
With `Cc1oc(-c2cccc(Br)c2)nc1CSc1nc2ncccc2[nH]1`, the Potency was 8.64 µM (active).
For `CCCC[C@H]1C2=C3[C@@H](CC(C(=O)OC)=C[C@@H](C(=O)OC)[C@H]3C(C)(C)C2=O)n2c(=O)n(-c3ccccc3)c(=O)n21`, the “activity change, negative = inhibition” value is -3.75% (inactive).
For the compound `CCCN(CCC)CCNC(=O)CN1C(=O)COc2ccc(S(=O)(=O)N3CCC(C)CC3)cc21`, the “activity change, negative = inhibition” value was -0.175% (inactive).
In the case of `O=C(Nc1ccc(Br)cc1)c1cccc(C(=O)Nc2ccc(Br)cc2)c1`, the “activity change, negative = inhibition” value was -2.91% (inactive).
`O=C(Oc1ccccc1Cl)c1cc(-c2ccc3c(c2)OCCO3)on1`: the Potency was 1.54 µM (active).
With `CCc1ccc(Cn2c(CNS(=O)(=O)c3ccc(Cl)s3)nc3cccnc32)cc1`, the “activity change, negative = inhibition” value was -7.88% (inactive).
In the case of `CCOC(=O)c1ccc(N2C(=O)c3[nH]nc(-c4ccc(C)cc4)c3C2c2ccc(O)cc2)cc1` (stereo not drawn), the “activity change, negative = inhibition” value is -2.76% (inactive).
With `CCCS(=O)(=O)N1CC(=O)N(c2cc(C)cc(C)c2)C(C)(C(=O)NC2CCCCCC2)C1` (stereo not drawn), the “activity change, negative = inhibition” value is -15.1% (inactive).
With `CC1CCN(c2ccc(-c3nc(C(C)C)no3)cc2[N+](=O)[O-])CC1`, the “activity change, negative = inhibition” value is -3.52% (inactive).
